# Experiments:
# [1] = target: POU1 (OCT1 POU domain) (human, UniProt P14859 260-458); assay: EMSA-SELEX-seq; no BOB1; 20 mM Tris-HCl pH 7.6, 140 mM NaCl, 10% glycerol, 0.5 mM EDTA, 0.05% Triton X-100, 0.1 mg/mL BSA, 0.1 mg/mL poly(dI-dC), 5 mM DTT, room temperature, 20 min; high values mean tight binding; details: protein: recombinant; dsDNA, one strand shown
# Method in brief: (§1)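 Tagged POU-domain proteins were expressed in E. coli BL21, purified under denaturing conditions and renatured. Then 30 ng was mixed with 300 ng of a PCR-amplified double-stranded random 35-nt library, with or without 28 ng coactivator protein, in 20 μL Tris–HCl pH 7.6 binding buffer for 20 min at RT. Complex bands were cut from native 6% PAGE, eluted and PCR-amplified over four rounds, then Illumina-sequenced. Binding preference is the percentage of sequenced 8-mers matching a motif pattern.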
# [2] = target: T1, POU2 (OCT2 POU domain) (human, UniProt P09086 175-386); assay: as above; details: protein: recombinant; dsDNA, one strand shown
# T1 sequence: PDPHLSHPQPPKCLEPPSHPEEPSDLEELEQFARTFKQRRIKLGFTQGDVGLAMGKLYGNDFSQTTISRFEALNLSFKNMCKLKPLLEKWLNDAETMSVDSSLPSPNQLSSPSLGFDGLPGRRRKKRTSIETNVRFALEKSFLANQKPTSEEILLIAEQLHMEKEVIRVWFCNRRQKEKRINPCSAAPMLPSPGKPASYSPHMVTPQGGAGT
# Method in brief: as §1
# [3] = target: POU1 (OCT1 POU domain);BOB1 (OBF1, OCA-B) (human;human, UniProt P14859;Q16633 260-458;1-256, |); assay: EMSA-SELEX-seq; with BOB1 (ternary complex band); 20 mM Tris-HCl pH 7.6, 140 mM NaCl, 10% glycerol, 0.5 mM EDTA, 0.05% Triton X-100, 0.1 mg/mL BSA, 0.1 mg/mL poly(dI-dC), 5 mM DTT, room temperature, 20 min; high values mean tight binding; details: protein: recombinant;recombinant; copies: 1;1; dsDNA, one strand shown
# Method in brief: as §1
# [4] = target: T2, POU2 (OCT2 POU domain);BOB1 (OBF1, OCA-B) (human;human, UniProt P09086;Q16633 175-386;1-256, |); assay: as above; details: protein: recombinant;recombinant; copies: 1;1; dsDNA, one strand shown
# T2 sequence 1: T1 sequence
# T2 sequence 2: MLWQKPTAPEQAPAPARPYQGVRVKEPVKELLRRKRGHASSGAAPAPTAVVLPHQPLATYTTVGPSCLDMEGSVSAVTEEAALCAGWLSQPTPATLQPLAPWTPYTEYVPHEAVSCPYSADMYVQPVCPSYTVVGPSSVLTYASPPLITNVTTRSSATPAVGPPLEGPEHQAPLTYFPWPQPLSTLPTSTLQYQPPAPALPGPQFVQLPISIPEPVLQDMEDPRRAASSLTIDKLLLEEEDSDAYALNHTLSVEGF
# Method in brief: as §1
# Sequence of POU1 (OCT1 POU domain) (P14859 260-458): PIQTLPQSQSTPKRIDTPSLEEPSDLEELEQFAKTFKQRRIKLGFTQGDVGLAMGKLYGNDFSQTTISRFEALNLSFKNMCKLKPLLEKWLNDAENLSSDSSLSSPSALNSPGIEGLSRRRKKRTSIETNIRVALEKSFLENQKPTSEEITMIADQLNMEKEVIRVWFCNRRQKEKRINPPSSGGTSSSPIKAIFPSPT
Sequence,binding signal [1],binding signal [2],binding signal [3],binding signal [4]
AGTTAAAG,0.0545 % of ANNNNAAN 8-mers,0.0564 % of ANNNNAAN 8-mers,0.064 % of ANNNNAAN 8-mers,0.0528 % of ANNNNAAN 8-mers
AGGGCAAT,0.0442 % of ANNNNAAN 8-mers,0.0558 % of ANNNNAAN 8-mers,0.0457 % of ANNNNAAN 8-mers,0.0611 % of ANNNNAAN 8-mers
AGACTAAT,0.0744 % of ANNNNAAN 8-mers,0.102 % of ANNNNAAN 8-mers,0.0507 % of ANNNNAAN 8-mers,0.066 % of ANNNNAAN 8-mers
ACAGGAAG,0.0343 % of ANNNNAAN 8-mers,0.038 % of ANNNNAAN 8-mers,0.0332 % of ANNNNAAN 8-mers,0.0396 % of ANNNNAAN 8-mers
ACGATAAG,0.0275 % of ANNNNAAN 8-mers,0.0311 % of ANNNNAAN 8-mers,0.0215 % of ANNNNAAN 8-mers,0.0314 % of ANNNNAAN 8-mers
ATCGAAAC,0.0275 % of ANNNNAAN 8-mers,0.0236 % of ANNNNAAN 8-mers,0.0316 % of ANNNNAAN 8-mers,0.0215 % of ANNNNAAN 8-mers
ATAAGAAC,0.0362 % of ANNNNAAN 8-mers,0.0518 % of ANNNNAAN 8-mers,0.0332 % of ANNNNAAN 8-mers,0.0438 % of ANNNNAAN 8-mers
AAGATAAC,0.0248 % of ANNNNAAN 8-mers,0.0334 % of ANNNNAAN 8-mers,0.0285 % of ANNNNAAN 8-mers,0.0388 % of ANNNNAAN 8-mers
AAACAAAC,0.066 % of ANNNNAAN 8-mers,0.0506 % of ANNNNAAN 8-mers,0.109 % of ANNNNAAN 8-mers,0.0512 % of ANNNNAAN 8-mers
AGGTAAAC,0.0534 % of ANNNNAAN 8-mers,0.0558 % of ANNNNAAN 8-mers,0.0792 % of ANNNNAAN 8-mers,0.0537 % of ANNNNAAN 8-mers
AAGTAAAA,0.108 % of ANNNNAAN 8-mers,0.0967 % of ANNNNAAN 8-mers,0.132 % of ANNNNAAN 8-mers,0.0693 % of ANNNNAAN 8-mers
AGGGAAAG,0.194 % of ANNNNAAN 8-mers,0.136 % of ANNNNAAN 8-mers,0.222 % of ANNNNAAN 8-mers,0.142 % of ANNNNAAN 8-mers
AAATGAAT,0.256 % of ANNNNAAN 8-mers,0.273 % of ANNNNAAN 8-mers,0.181 % of ANNNNAAN 8-mers,0.239 % of ANNNNAAN 8-mers
AGACGAAG,0.0198 % of ANNNNAAN 8-mers,0.019 % of ANNNNAAN 8-mers,0.0203 % of ANNNNAAN 8-mers,0.0272 % of ANNNNAAN 8-mers
AGACAAAG,0.0404 % of ANNNNAAN 8-mers,0.0374 % of ANNNNAAN 8-mers,0.0558 % of ANNNNAAN 8-mers,0.0248 % of ANNNNAAN 8-mers
ACGTAAAA,0.0648 % of ANNNNAAN 8-mers,0.0529 % of ANNNNAAN 8-mers,0.0823 % of ANNNNAAN 8-mers,0.0537 % of ANNNNAAN 8-mers
AGGCTAAT,0.133 % of ANNNNAAN 8-mers,0.197 % of ANNNNAAN 8-mers,0.0675 % of ANNNNAAN 8-mers,0.0908 % of ANNNNAAN 8-mers
ATGCAAAC,0.543 % of ANNNNAAN 8-mers,0.445 % of ANNNNAAN 8-mers,1.35 % of ANNNNAAN 8-mers,1.27 % of ANNNNAAN 8-mers
AGAGCAAC,0.0133 % of ANNNNAAN 8-mers,0.0115 % of ANNNNAAN 8-mers,0.0137 % of ANNNNAAN 8-mers,0.0206 % of ANNNNAAN 8-mers
ATGCTAAT,1.85 % of ANNNNAAN 8-mers,1.82 % of ANNNNAAN 8-mers,0.249 % of ANNNNAAN 8-mers,0.283 % of ANNNNAAN 8-mers
AGGACAAG,0.0263 % of ANNNNAAN 8-mers,0.0293 % of ANNNNAAN 8-mers,0.0297 % of ANNNNAAN 8-mers,0.0289 % of ANNNNAAN 8-mers
AAACTAAA,0.0503 % of ANNNNAAN 8-mers,0.0483 % of ANNNNAAN 8-mers,0.0523 % of ANNNNAAN 8-mers,0.0471 % of ANNNNAAN 8-mers
AACGCAAA,0.147 % of ANNNNAAN 8-mers,0.0978 % of ANNNNAAN 8-mers,0.266 % of ANNNNAAN 8-mers,0.229 % of ANNNNAAN 8-mers
ATTCGAAT,0.117 % of ANNNNAAN 8-mers,0.137 % of ANNNNAAN 8-mers,0.08 % of ANNNNAAN 8-mers,0.102 % of ANNNNAAN 8-mers

Sequence,binding signal [1],binding signal [2],binding signal [3],binding signal [4]
AGATAAAC,0.04 % of ANNNNAAN 8-mers,0.0506 % of ANNNNAAN 8-mers,0.0519 % of ANNNNAAN 8-mers,0.0487 % of ANNNNAAN 8-mers
ACATGAAA,0.0671 % of ANNNNAAN 8-mers,0.0708 % of ANNNNAAN 8-mers,0.0823 % of ANNNNAAN 8-mers,0.0619 % of ANNNNAAN 8-mers
AGCCGAAA,0.0191 % of ANNNNAAN 8-mers,0.0247 % of ANNNNAAN 8-mers,0.0238 % of ANNNNAAN 8-mers,0.0198 % of ANNNNAAN 8-mers
ATTCGAAA,0.0725 % of ANNNNAAN 8-mers,0.0783 % of ANNNNAAN 8-mers,0.0605 % of ANNNNAAN 8-mers,0.0578 % of ANNNNAAN 8-mers
AGCATAAT,0.269 % of ANNNNAAN 8-mers,0.277 % of ANNNNAAN 8-mers,0.0757 % of ANNNNAAN 8-mers,0.106 % of ANNNNAAN 8-mers
AACTTAAG,0.0351 % of ANNNNAAN 8-mers,0.042 % of ANNNNAAN 8-mers,0.0363 % of ANNNNAAN 8-mers,0.0363 % of ANNNNAAN 8-mers
AATTGAAT,0.203 % of ANNNNAAN 8-mers,0.238 % of ANNNNAAN 8-mers,0.127 % of ANNNNAAN 8-mers,0.125 % of ANNNNAAN 8-mers
ATGGTAAC,0.0454 % of ANNNNAAN 8-mers,0.0621 % of ANNNNAAN 8-mers,0.0316 % of ANNNNAAN 8-mers,0.0429 % of ANNNNAAN 8-mers
ATTGTAAC,0.0362 % of ANNNNAAN 8-mers,0.0374 % of ANNNNAAN 8-mers,0.0336 % of ANNNNAAN 8-mers,0.0371 % of ANNNNAAN 8-mers
ACACAAAG,0.0309 % of ANNNNAAN 8-mers,0.0196 % of ANNNNAAN 8-mers,0.0418 % of ANNNNAAN 8-mers,0.0305 % of ANNNNAAN 8-mers
ATTTAAAG,0.183 % of ANNNNAAN 8-mers,0.185 % of ANNNNAAN 8-mers,0.152 % of ANNNNAAN 8-mers,0.0759 % of ANNNNAAN 8-mers
ACCGGAAC,0.0137 % of ANNNNAAN 8-mers,0.0138 % of ANNNNAAN 8-mers,0.0133 % of ANNNNAAN 8-mers,0.0124 % of ANNNNAAN 8-mers
AAACAAAA,0.156 % of ANNNNAAN 8-mers,0.115 % of ANNNNAAN 8-mers,0.256 % of ANNNNAAN 8-mers,0.14 % of ANNNNAAN 8-mers
AGCTTAAG,0.029 % of ANNNNAAN 8-mers,0.0391 % of ANNNNAAN 8-mers,0.0379 % of ANNNNAAN 8-mers,0.0355 % of ANNNNAAN 8-mers
AACGTAAT,0.077 % of ANNNNAAN 8-mers,0.0823 % of ANNNNAAN 8-mers,0.0546 % of ANNNNAAN 8-mers,0.071 % of ANNNNAAN 8-mers
AACCAAAA,0.0522 % of ANNNNAAN 8-mers,0.0449 % of ANNNNAAN 8-mers,0.0753 % of ANNNNAAN 8-mers,0.0388 % of ANNNNAAN 8-mers
AACTCAAG,0.0194 % of ANNNNAAN 8-mers,0.0219 % of ANNNNAAN 8-mers,0.0164 % of ANNNNAAN 8-mers,0.0289 % of ANNNNAAN 8-mers
ACGTGAAG,0.0259 % of ANNNNAAN 8-mers,0.0282 % of ANNNNAAN 8-mers,0.0258 % of ANNNNAAN 8-mers,0.0305 % of ANNNNAAN 8-mers
ACATGAAG,0.0378 % of ANNNNAAN 8-mers,0.0449 % of ANNNNAAN 8-mers,0.03 % of ANNNNAAN 8-mers,0.0355 % of ANNNNAAN 8-mers
ATACTAAA,0.0648 % of ANNNNAAN 8-mers,0.0886 % of ANNNNAAN 8-mers,0.0499 % of ANNNNAAN 8-mers,0.0594 % of ANNNNAAN 8-mers
ACTTGAAA,0.0317 % of ANNNNAAN 8-mers,0.042 % of ANNNNAAN 8-mers,0.0433 % of ANNNNAAN 8-mers,0.0371 % of ANNNNAAN 8-mers
ATCTCAAG,0.0313 % of ANNNNAAN 8-mers,0.0368 % of ANNNNAAN 8-mers,0.039 % of ANNNNAAN 8-mers,0.0413 % of ANNNNAAN 8-mers
ATGCAAAG,1.06 % of ANNNNAAN 8-mers,0.831 % of ANNNNAAN 8-mers,2.22 % of ANNNNAAN 8-mers,2.27 % of ANNNNAAN 8-mers
ACAGTAAA,0.0481 % of ANNNNAAN 8-mers,0.0414 % of ANNNNAAN 8-mers,0.0531 % of ANNNNAAN 8-mers,0.0338 % of ANNNNAAN 8-mers

# From article PMC10812921, “Transcriptional Coactivator BOB1 (OBF1, OCA-B) Modulates the Specificity of DNA Recognition by the POU-Domain Factors OCT1 and OCT2 in a Monomeric Configuration”
